Results from PubChem BioAssay (NCI).
This is part of a sample that, as a whole, favours compounds with a hit. Of some 83,000 tested, about 20% had one in any assay.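 In brief: 96-well plates, 48 h treatment, single concentration, percent growth endpoint.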 Activity calls are given as the source filed them. Rule for the calls: active = growth percent below 10; inactive = the rest.

These compounds were tested on A549/ATCC NSCLC (assay: NCI-60 one-dose screen, 48 h (100 = growth as untreated, 0 = no growth, -100 = all killed)). Conditions: 10 µM unless noted.
With `CCOC(=O)c1ccccc1NC(c1ccccc1)c1ccc2cccnc2c1O` (stereo unspecified) the growth was 21.6% (inactive). For `O=S(=O)(NCCCNc1nccc(-c2c(-c3ccc(O)cc3)nc3sccn23)n1)c1ccc(F)cc1`, the growth was 15.9% (inactive). For `C=CCc1cc(Cl)cc2c(OC(C)=O)c(C(C)=O)c(-c3ccccc3)nc12`, the growth was 102% (inactive). In the case of `NC(=O)c1cccc(N2Cc3ccccc3OC3=C2C(=O)c2c(O)ccc(O)c2C3=O)c1`, the growth was 24.7% (inactive). With `COc1ccc(/C=C2\CCCC3=C2NC(C)=NC3c2ccc(OC)c(OC)c2)cc1OC` (stereo unspecified) the growth was 18% (inactive). In the case of `COc1cc(NS(C)(=O)=O)ccc1Nc1c2ccc([N+](=O)[O-])cc2nc2c(C)cccc12`, the growth was -35.8% (active). In the case of `CC/C=C\C[C@H](O)C/C=C1/C(=O)C(Cl)=C[C@@H]1C/C=C\CCCC(=O)O`, the growth was 100% (inactive). `CCC(=O)Oc1cc(/C=C/C(=O)O[C@H]2C[C@H]3CN4CCc5c([nH]c6cc(OC)ccc56)[C@@H]4C[C@@H]3[C@@H](C(=O)OC)[C@@H]2OC)ccc1OC` was tested, and the growth was 80.5% (inactive). With `Nc1ccccc1C#C/C=C\C#Cc1cccc(O)c1` the growth was 64.5% (inactive). For `O=C(CSc1nc(-c2ccc(Cl)cc2)cn1-c1ccc(Cl)cc1)c1ccc(Br)cc1`, the growth was 59.2% (inactive). With `CC(=O)Nc1nc(C(=O)N2N=C(C)/C(=C/c3cccs3)C2=O)cs1` the growth was 101% (inactive). In the case of `COc1cc(C2C=C(C)N=C3SC(C)=NN32)cc(OC)c1OC` (stereo unspecified), the growth was 103% (inactive). With `COc1cc(C2C=C(C)N=C3SC=CN32)cc(OC)c1OC` (stereo unspecified) the growth was 107% (inactive). `COc1ccc(C2=NN(c3ccc(S(N)(=O)=O)cc3)C(c3cn(-c4ccccc4)nc3-c3ccc(Cl)cc3)C2)cc1` (stereo unspecified) was tested, and the growth was 74.6% (inactive). With `O=C(CCCn1c2c(sc3ccccc32)c(=O)n2nnc(-c3ccccc3)c12)NCCc1cnc[nH]1` the growth was -75.3% (active). In the case of `CCOC(=O)C1=C(CSC(=S)N(C2CCCCC2)C2CCCCC2)N(C)C(=O)NC1c1ccccc1` (stereo unspecified), the growth was 47.2% (inactive). For `COc1cccc(-c2nc3sccn3c2-c2ccnc(NCCNS(=O)(=O)c3ccccc3)n2)c1`, the growth was 64.8% (inactive). `COC(=O)c1ccc2nc(-c3cc4ccccc4n3C)n(CCCCOc3cc4c(cc3OC)C(=O)N3CCC[C@H]3C=N4)c2c1` was tested, and the growth was -11.8% (active). For `CN(C)c1nc(N)c(N=O)c(N)n1`, the growth was 109% (inactive). For `COc1cc(C(=O)/C=C/c2cc(C(=O)c3cc(OC)c(OC)c(OC)c3)ccc2OC)ccc1N`, the growth was 18.5% (inactive). `COc1ccc(C2CC(c3cccs3)=NN2c2ccc(S(=O)(=O)NC(=O)Nc3ccc(C)cc3)cc2)cc1` (stereo unspecified) was tested, and the growth was 102% (inactive). With `COc1cccc(/C=C2\SC(N3CCN(c4ccccn4)CC3)=NC2=O)c1` the growth was 94.5% (inactive). `Nc1nc(N)c2nc(CNc3ccc(C(=O)CC(CCC(=O)O)C(=O)O)cc3)cnc2n1` (stereo unspecified) was tested, and the growth was 2.47% (active). In the case of `Cc1ccc2nc(SCn3nnc4ccccc4c3=O)[nH]c2c1`, the growth was 113% (inactive). In the case of `O=C1Nc2cc(Cl)ccc2Oc2cc(Oc3ccccc3)ccc21`, the growth was 62.2% (inactive). In the case of `OC1CC2c3ccccc3C1c1ccccc12` (stereo unspecified), the growth was 100% (inactive). `N#Cc1ncc(-c2ccc(F)c(F)c2F)c(NC2CCCCCC2)n1` was tested, and the growth was 89.3% (inactive). For `CC(C)(C)c1ccc(S(=O)(=O)Oc2ccc3c4c(c(=O)oc3c2)CCCCC4)cc1`, the growth was 59.3% (inactive). For `CC(Cc1nnc(SCC(=O)Nc2ccc(I)cc2)n1N)c1ccccc1` (stereo unspecified), the growth was 100% (inactive). `CCN(Cc1ccc(CN(CC)C(=O)C(Cl)(Cl)Cl)cc1)C(=O)C(Cl)(Cl)Cl` was tested, and the growth was 79.2% (inactive). `NC(=O)NC(=O)/C=C/C(=O)OCCCl` was tested, and the growth was 105% (inactive). In the case of `CC(=O)OCC1OC(OCC2OC(OC(C)=O)C(OC(C)=O)C(OC(C)=O)C2OC(C)=O)C(OC(C)=O)C(OC(C)=O)C1OC(C)=O` (stereo unspecified), the growth was 94.4% (inactive). With `O=C1c2ccccc2C(=O)c2c1oc1oc3c(c(=O)c21)c(=O)n(-c1ccccc1)c1ccccc31` the growth was 37.7% (inactive).

Each compound was assayed on 786-0 renal in the same assay as above. Conditions: 10 µM unless noted.
For `CCOC(=O)c1ccccc1NC(c1ccccc1)c1ccc2cccnc2c1O` (stereo unspecified), the growth was 1.44% (active). In the case of `O=S(=O)(NCCCNc1nccc(-c2c(-c3ccc(O)cc3)nc3sccn23)n1)c1ccc(F)cc1`, the growth was 16.4% (inactive). `C=CCc1cc(Cl)cc2c(OC(C)=O)c(C(C)=O)c(-c3ccccc3)nc12` was tested, and the growth was 107% (inactive). With `NC(=O)c1cccc(N2Cc3ccccc3OC3=C2C(=O)c2c(O)ccc(O)c2C3=O)c1` the growth was -80.5% (active). `Cc1cccc(NC(=O)c2sc3nc4c(cc3c2N)CCC4)c1C` was tested, and the growth was 42.7% (inactive). In the case of `COc1ccc(/C=C2\CCCC3=C2NC(C)=NC3c2ccc(OC)c(OC)c2)cc1OC` (stereo unspecified), the growth was 9.19% (active). With `COc1cc(NS(C)(=O)=O)ccc1Nc1c2ccc([N+](=O)[O-])cc2nc2c(C)cccc12` the growth was -3.37% (active). For `CC/C=C\C[C@H](O)C/C=C1/C(=O)C(Cl)=C[C@@H]1C/C=C\CCCC(=O)O`, the growth was 75.2% (inactive). For `CCC(=O)Oc1cc(/C=C/C(=O)O[C@H]2C[C@H]3CN4CCc5c([nH]c6cc(OC)ccc56)[C@@H]4C[C@@H]3[C@@H](C(=O)OC)[C@@H]2OC)ccc1OC`, the growth was 70.3% (inactive). `Nc1ccccc1C#C/C=C\C#Cc1cccc(O)c1` was tested, and the growth was 61.5% (inactive). For `O=C(CSc1nc(-c2ccc(Cl)cc2)cn1-c1ccc(Cl)cc1)c1ccc(Br)cc1`, the growth was 34.7% (inactive). `COC(=O)CCCCCN=Cc1c(O)c(O)c(C(C)C)c2cc(C)c(-c3c(C)cc4c(C(C)C)c(O)c(O)c(C=NCCCCCC(=O)OC)c4c3O)c(O)c12` was tested, and the growth was 28.1% (inactive). With `C=CCOc1cccc(/C=C/C(=O)c2sc(Nc3cccnc3)nc2C)c1` the growth was 51.7% (inactive). For `CC(=O)Nc1nc(C(=O)N2N=C(C)/C(=C/c3cccs3)C2=O)cs1`, the growth was 102% (inactive). For `COc1cc(C2C=C(C)N=C3SC(C)=NN32)cc(OC)c1OC` (stereo unspecified), the growth was 105% (inactive). For `COc1cc(C2C=C(C)N=C3SC=CN32)cc(OC)c1OC` (stereo unspecified), the growth was 113% (inactive). With `CC/C=C\C/C=C\C[C@H]1C/C=C2/C(=O)C=C[C@H]2C/C=C\CCC(=O)O1` the growth was -6.65% (active). For `COc1ccc(C2=NN(c3ccc(S(N)(=O)=O)cc3)C(c3cn(-c4ccccc4)nc3-c3ccc(Cl)cc3)C2)cc1` (stereo unspecified), the growth was 105% (inactive). With `O=C(CCCn1c2c(sc3ccccc32)c(=O)n2nnc(-c3ccccc3)c12)NCCc1cnc[nH]1` the growth was -85.2% (active). With `CCOC(=O)C1=C(CSC(=S)N(C2CCCCC2)C2CCCCC2)N(C)C(=O)NC1c1ccccc1` (stereo unspecified) the growth was 48.6% (inactive). `COc1cccc(-c2nc3sccn3c2-c2ccnc(NCCNS(=O)(=O)c3ccccc3)n2)c1` was tested, and the growth was 56.7% (inactive). `COC(=O)c1ccc2nc(-c3cc4ccccc4n3C)n(CCCCOc3cc4c(cc3OC)C(=O)N3CCC[C@H]3C=N4)c2c1` was tested, and the growth was 8.78% (active). `CCn1cc(C(=O)O)c(=O)c2cc(F)c(N3CCN(S(=O)(=O)c4ccc(Cl)cc4Cl)CC3)cc21` was tested, and the growth was 18.7% (inactive). `CN(C)c1nc(N)c(N=O)c(N)n1` was tested, and the growth was 106% (inactive). For `COc1cc(C(=O)/C=C/c2cc(C(=O)c3cc(OC)c(OC)c(OC)c3)ccc2OC)ccc1N`, the growth was 10.5% (inactive). In the case of `COc1ccc(C2CC(c3cccs3)=NN2c2ccc(S(=O)(=O)NC(=O)Nc3ccc(C)cc3)cc2)cc1` (stereo unspecified), the growth was 104% (inactive). With `COc1cccc(/C=C2\SC(N3CCN(c4ccccn4)CC3)=NC2=O)c1` the growth was 108% (inactive). With `Nc1nc(N)c2nc(CNc3ccc(C(=O)CC(CCC(=O)O)C(=O)O)cc3)cnc2n1` (stereo unspecified) the growth was 20.9% (inactive). With `Cc1ccc2nc(SCn3nnc4ccccc4c3=O)[nH]c2c1` the growth was 107% (inactive). With `O=C1Nc2cc(Cl)ccc2Oc2cc(Oc3ccccc3)ccc21` the growth was 74.3% (inactive). In the case of `OC1CC2c3ccccc3C1c1ccccc12` (stereo unspecified), the growth was 98.9% (inactive). In the case of `N#Cc1ncc(-c2ccc(F)c(F)c2F)c(NC2CCCCCC2)n1`, the growth was 87.1% (inactive). With `CC(C)(C)c1ccc(S(=O)(=O)Oc2ccc3c4c(c(=O)oc3c2)CCCCC4)cc1` the growth was 60.8% (inactive). With `CC(Cc1nnc(SCC(=O)Nc2ccc(I)cc2)n1N)c1ccccc1` (stereo unspecified) the growth was 72% (inactive). With `CCN(Cc1ccc(CN(CC)C(=O)C(Cl)(Cl)Cl)cc1)C(=O)C(Cl)(Cl)Cl` the growth was 72.6% (inactive). For `NC(=O)NC(=O)/C=C/C(=O)OCCCl`, the growth was 125% (inactive). In the case of `CC(=O)OCC1OC(OCC2OC(OC(C)=O)C(OC(C)=O)C(OC(C)=O)C2OC(C)=O)C(OC(C)=O)C(OC(C)=O)C1OC(C)=O` (stereo unspecified), the growth was 103% (inactive). In the case of `O=C1c2ccccc2C(=O)c2c1oc1oc3c(c(=O)c21)c(=O)n(-c1ccccc1)c1ccccc31`, the growth was 97.9% (inactive).
